Consider eleven compounds from ChEMBL document CHEMBL2218924, “A broad activity screen in support of a chemogenomic map for kinase signalling research and drug discovery” (Biochem J, 2013).

Assay [1] has as its target Ribosomal protein S6 kinase alpha-5 (Homo sapiens) (UniProt O75582). Conditions: at 1 µM.
Assay [2] has the same target. Conditions: at 10 µM.
The target of assay [3] is SRSF protein kinase 3 (Homo sapiens) (UniProt Q9UPE1). The settings on record: at 1 µM.
For assay [4] the target is unchanged. Conditions: at 10 µM.
Assay [5] addresses T1, Serine/threonine-protein kinase 4 (Homo sapiens) (UniProt Q13043).
T1 sequence (whole entry): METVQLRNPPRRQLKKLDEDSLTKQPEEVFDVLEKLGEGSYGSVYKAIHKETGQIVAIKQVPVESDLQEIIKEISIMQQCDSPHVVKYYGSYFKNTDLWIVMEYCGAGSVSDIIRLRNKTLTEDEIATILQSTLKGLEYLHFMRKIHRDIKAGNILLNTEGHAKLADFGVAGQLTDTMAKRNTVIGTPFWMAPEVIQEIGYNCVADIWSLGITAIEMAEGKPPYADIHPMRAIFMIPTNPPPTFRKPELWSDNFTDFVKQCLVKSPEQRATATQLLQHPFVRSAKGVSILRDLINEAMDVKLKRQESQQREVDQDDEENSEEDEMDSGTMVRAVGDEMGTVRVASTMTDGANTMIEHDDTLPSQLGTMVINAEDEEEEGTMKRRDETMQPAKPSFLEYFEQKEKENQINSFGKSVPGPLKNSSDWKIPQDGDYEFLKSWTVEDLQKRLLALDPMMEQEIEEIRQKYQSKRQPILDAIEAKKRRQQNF
The settings on record: at 10 µM.

In assay [6] the target is Serine/threonine-protein kinase 24 (Homo sapiens) (UniProt Q9Y6E0). The settings on record: at 1 µM.
For assay [7] the target is unchanged. Conditions: at 10 µM.
Assay [8] concerns the target Hepatocyte growth factor receptor (Homo sapiens) (UniProt P08581). The settings on record: at 1 µM.
For assay [9] the target is unchanged. Conditions: at 10 µM.
Assay [10] has as its target MAP kinase-interacting serine/threonine-protein kinase 2 (Homo sapiens) (UniProt Q9HBH9). Conditions: at 1 µM.
Assay [11] shares this target. The settings on record: at 10 µM.
Assay [12] deals with Ribosomal protein S6 kinase alpha-4 (Homo sapiens) (UniProt O75676). The settings on record: at 10 µM.
Assay [13] concerns the target T2, Tyrosine-protein kinase Mer (Homo sapiens) (UniProt Q12866).
T2 sequence (whole entry): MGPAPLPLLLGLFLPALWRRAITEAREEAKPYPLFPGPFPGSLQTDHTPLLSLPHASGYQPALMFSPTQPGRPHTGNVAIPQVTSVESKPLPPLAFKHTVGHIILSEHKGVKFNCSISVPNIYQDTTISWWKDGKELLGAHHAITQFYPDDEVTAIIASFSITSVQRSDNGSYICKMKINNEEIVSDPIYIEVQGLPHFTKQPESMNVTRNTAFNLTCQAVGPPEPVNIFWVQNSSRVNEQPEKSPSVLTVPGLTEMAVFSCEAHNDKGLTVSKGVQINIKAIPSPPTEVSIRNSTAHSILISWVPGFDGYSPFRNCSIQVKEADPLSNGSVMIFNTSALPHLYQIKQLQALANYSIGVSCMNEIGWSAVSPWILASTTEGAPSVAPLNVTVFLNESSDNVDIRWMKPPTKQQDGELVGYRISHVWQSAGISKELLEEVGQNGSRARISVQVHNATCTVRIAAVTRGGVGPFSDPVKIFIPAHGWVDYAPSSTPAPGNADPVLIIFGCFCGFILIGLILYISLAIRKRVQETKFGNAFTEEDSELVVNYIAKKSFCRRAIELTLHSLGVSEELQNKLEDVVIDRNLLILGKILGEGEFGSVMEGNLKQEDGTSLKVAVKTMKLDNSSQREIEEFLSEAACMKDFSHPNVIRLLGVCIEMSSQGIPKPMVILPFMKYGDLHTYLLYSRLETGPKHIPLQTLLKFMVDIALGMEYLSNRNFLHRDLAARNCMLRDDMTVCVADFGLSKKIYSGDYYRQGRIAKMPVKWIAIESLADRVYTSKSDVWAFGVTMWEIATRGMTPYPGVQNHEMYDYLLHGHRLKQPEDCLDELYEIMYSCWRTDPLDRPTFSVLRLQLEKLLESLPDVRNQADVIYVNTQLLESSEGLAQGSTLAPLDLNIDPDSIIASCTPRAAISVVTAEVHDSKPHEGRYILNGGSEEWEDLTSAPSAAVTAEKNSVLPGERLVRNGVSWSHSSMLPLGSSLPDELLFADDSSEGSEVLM
Conditions: at 1 µM.

For assay [14], the target named is T2, Tyrosine-protein kinase Mer (Homo sapiens). The settings on record: at 10 µM.
Assay [15] concerns the target Ribosomal protein S6 kinase alpha-4 (Homo sapiens) (UniProt O75676). The settings on record: at 1 µM.
In assay [16] the target is T3, Serine/threonine-protein kinase 3 (Homo sapiens) (UniProt Q13188).
T3 sequence (whole entry): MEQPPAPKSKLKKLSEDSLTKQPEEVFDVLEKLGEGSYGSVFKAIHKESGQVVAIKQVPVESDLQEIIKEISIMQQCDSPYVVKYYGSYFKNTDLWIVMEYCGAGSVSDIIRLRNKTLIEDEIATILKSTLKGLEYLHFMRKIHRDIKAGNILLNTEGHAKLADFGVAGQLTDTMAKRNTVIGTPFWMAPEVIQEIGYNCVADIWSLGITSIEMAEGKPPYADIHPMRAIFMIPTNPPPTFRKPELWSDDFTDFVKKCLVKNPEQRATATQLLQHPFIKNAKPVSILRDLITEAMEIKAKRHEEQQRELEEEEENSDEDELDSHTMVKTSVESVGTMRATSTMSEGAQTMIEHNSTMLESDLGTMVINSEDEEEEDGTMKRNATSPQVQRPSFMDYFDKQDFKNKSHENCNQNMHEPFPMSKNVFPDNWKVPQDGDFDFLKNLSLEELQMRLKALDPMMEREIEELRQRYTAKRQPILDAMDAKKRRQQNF
The settings on record: at 10 µM.

The target of assay [17] is Serine/threonine-protein kinase MRCK beta (Homo sapiens) (UniProt Q9Y5S2). Conditions: at 1 µM.
Chain of Serine/threonine-protein kinase MRCK beta (Homo sapiens) (Q9Y5S2 whole entry): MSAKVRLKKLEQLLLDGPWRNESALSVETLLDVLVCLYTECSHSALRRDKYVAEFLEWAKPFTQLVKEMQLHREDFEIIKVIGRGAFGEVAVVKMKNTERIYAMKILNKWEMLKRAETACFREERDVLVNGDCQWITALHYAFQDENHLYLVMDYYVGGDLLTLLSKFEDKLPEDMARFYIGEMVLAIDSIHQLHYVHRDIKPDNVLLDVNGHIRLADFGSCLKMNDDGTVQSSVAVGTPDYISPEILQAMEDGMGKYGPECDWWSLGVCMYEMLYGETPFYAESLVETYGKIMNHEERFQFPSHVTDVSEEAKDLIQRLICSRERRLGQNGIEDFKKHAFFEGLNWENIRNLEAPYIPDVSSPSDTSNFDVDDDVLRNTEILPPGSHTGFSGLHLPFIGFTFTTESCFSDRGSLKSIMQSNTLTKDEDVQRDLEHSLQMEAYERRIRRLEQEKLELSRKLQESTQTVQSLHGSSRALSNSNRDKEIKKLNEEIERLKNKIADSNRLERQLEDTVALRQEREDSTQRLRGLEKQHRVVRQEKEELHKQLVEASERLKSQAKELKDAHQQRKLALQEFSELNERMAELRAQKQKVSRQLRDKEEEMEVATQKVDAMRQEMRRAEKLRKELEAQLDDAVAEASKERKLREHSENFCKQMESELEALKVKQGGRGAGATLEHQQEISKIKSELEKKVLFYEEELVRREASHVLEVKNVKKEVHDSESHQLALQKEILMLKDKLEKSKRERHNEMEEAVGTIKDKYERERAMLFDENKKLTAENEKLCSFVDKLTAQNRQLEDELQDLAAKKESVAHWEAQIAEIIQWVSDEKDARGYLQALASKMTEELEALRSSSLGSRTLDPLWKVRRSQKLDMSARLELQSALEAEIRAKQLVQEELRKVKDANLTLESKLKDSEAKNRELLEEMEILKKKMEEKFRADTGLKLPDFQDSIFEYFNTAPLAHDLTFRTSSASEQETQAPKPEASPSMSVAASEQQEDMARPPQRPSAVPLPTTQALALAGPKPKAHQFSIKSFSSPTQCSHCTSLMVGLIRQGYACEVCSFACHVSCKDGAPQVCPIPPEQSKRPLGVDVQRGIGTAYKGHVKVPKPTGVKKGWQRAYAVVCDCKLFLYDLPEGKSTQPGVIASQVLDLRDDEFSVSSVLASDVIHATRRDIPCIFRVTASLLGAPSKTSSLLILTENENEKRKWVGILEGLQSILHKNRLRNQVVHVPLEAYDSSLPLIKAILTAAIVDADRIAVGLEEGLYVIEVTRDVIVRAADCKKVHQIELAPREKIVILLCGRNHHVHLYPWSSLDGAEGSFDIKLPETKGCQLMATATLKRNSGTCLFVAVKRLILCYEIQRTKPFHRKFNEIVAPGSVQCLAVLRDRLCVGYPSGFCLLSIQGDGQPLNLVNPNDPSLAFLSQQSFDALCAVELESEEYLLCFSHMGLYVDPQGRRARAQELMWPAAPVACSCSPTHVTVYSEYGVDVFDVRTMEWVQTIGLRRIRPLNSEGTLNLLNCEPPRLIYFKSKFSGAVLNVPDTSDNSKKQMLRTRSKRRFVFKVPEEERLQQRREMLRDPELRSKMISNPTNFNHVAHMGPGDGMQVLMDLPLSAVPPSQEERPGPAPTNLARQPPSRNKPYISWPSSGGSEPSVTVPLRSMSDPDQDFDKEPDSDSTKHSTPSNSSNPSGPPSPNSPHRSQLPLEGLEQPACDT
For assay [18], the target named is T3, Serine/threonine-protein kinase 3 (Homo sapiens). The settings on record: at 1 µM.
Assay [19] deals with Serine/threonine-protein kinase MRCK beta (Homo sapiens) (UniProt Q9Y5S2). Conditions: at 10 µM.
For assay [20], the target named is T1, Serine/threonine-protein kinase 4 (Homo sapiens). The settings on record: at 1 µM.

Chain of Ribosomal protein S6 kinase alpha-5 (Homo sapiens) (O75582 whole entry, looked up): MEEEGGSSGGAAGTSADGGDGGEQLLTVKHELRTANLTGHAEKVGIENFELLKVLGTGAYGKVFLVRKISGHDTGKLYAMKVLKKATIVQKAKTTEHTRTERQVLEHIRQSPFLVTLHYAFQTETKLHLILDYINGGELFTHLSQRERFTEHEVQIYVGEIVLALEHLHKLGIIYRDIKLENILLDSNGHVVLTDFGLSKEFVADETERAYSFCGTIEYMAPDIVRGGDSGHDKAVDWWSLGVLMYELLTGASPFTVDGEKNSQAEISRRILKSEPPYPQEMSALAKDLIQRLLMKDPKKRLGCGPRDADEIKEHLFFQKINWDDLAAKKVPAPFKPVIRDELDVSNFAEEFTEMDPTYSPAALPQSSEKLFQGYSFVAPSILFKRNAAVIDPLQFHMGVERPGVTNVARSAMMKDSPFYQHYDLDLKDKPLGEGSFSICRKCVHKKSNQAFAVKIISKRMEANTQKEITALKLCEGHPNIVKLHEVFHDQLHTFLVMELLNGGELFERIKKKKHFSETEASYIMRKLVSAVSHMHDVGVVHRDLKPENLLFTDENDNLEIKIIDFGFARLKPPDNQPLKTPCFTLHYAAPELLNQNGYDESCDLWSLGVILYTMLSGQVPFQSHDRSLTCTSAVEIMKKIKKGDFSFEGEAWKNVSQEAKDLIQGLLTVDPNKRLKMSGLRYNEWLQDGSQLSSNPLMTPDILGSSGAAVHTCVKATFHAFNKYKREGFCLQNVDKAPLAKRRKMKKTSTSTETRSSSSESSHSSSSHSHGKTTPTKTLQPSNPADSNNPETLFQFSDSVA
Chain of SRSF protein kinase 3 (Homo sapiens) (Q9UPE1 whole entry): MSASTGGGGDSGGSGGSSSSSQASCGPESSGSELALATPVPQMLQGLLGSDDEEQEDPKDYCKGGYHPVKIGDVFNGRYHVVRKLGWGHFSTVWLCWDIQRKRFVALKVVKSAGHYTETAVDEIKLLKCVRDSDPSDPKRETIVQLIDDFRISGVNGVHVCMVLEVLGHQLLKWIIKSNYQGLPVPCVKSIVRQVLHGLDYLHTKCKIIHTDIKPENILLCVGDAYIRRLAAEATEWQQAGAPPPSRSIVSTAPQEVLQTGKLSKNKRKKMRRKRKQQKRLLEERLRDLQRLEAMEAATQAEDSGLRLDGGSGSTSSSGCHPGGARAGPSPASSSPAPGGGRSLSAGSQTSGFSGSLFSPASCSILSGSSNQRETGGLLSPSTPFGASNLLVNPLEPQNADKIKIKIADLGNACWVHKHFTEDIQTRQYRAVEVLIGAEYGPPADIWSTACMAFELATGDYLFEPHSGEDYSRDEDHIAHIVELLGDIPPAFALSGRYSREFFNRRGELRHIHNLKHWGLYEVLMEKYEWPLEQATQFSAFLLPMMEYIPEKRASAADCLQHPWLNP
Chain of MAP kinase-interacting serine/threonine-protein kinase 2 (Homo sapiens) (Q9HBH9 whole entry, looked up): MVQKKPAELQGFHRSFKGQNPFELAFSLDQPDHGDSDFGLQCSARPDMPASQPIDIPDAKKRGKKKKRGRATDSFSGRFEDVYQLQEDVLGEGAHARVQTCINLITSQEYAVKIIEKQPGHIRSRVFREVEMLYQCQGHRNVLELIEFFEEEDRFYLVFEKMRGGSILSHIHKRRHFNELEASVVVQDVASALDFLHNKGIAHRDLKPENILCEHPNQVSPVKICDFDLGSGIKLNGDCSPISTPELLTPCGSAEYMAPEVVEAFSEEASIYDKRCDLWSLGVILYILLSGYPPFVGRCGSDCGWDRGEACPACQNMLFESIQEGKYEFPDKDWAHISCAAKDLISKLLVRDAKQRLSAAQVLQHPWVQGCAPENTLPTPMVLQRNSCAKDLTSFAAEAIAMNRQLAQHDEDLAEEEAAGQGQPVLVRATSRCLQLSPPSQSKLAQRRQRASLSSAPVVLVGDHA
Chain of Hepatocyte growth factor receptor (Homo sapiens) (P08581 whole entry): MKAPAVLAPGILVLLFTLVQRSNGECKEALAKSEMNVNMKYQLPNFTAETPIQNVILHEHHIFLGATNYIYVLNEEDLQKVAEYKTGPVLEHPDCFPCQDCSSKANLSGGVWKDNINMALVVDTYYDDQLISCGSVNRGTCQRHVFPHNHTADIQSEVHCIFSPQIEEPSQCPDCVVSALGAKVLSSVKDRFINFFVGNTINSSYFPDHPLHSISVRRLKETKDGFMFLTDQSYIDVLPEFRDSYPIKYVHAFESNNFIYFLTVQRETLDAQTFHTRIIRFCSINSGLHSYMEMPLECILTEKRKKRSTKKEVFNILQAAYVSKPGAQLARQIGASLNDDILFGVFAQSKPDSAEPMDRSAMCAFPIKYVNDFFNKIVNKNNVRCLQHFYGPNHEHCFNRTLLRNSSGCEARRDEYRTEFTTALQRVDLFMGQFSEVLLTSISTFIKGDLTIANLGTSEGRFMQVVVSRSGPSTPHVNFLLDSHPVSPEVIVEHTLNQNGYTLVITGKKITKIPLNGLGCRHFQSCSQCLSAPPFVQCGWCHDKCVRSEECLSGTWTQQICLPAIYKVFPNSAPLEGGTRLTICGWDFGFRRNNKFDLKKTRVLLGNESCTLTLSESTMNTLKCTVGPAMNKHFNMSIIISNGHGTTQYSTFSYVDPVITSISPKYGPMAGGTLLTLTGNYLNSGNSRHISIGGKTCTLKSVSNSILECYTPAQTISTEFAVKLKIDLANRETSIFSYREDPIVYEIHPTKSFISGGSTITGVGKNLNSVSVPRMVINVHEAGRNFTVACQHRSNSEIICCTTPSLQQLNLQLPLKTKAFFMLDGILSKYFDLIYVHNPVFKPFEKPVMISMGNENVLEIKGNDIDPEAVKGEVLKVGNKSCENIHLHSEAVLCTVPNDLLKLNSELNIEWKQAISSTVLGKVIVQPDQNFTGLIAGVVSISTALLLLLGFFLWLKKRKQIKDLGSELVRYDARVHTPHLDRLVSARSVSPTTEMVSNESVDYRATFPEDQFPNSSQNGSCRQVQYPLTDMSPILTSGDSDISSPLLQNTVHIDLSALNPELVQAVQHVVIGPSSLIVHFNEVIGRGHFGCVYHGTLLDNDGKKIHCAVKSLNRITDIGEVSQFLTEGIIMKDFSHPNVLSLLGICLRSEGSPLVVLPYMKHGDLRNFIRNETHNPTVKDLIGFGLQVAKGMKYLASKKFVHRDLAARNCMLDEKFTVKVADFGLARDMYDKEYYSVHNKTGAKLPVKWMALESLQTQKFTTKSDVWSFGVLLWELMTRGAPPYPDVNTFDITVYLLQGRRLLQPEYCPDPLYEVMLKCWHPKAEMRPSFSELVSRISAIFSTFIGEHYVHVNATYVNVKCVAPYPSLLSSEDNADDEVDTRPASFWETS

As usually defined, the residual activity is the signal under treatment as a percentage of the control signal. On to `COc1ccc(COc2ccc(Cc3cnc(N)nc3N)cc2OC)cc1`, for which the residual activity in assay [1] was found to be 131%; in assay [2], 109%; in [3] it was 111%; in [4], 82%; in assay [5], 77%; in assay [6], 61%. Also, the residual activity in assay [7] amounted to 65%; in assay [8] it was 109%; in assay [9], 129%; in assay [10], 108%; in assay [11] it was 100%.

With `O=C(Nc1ccc(Cl)cc1)c1ccccc1NCc1ccncc1`, the residual activity was found to be 101% in [12]; 72% in assay [6]; 77% in assay [7]; 101% in assay [13]; 99% in [14].

As to `NCCNc1ncc(C(N)=O)c(Nc2cccc(C(F)(F)F)c2)n1`, the residual activity in assay [1] is 112%; in assay [2], 77%; in assay [15], 81%; in assay [12] it was 81%; in assay [3], 108%; in assay [4], 75%. Also, the residual activity was 77% in assay [16], 63% in assay [7], 80% in assay [13] and 26% in [14].

For the compound `N#Cc1c(NC(=O)c2cccc3ccccc23)sc2c1CCCC2`, the residual activity in assay [17] is 100%; in assay [12], 99%; in assay [18], 95%; in assay [16], 91%; in assay [6] it was 99%; in [7], 84%. The residual activity in assay [13] was 94%.

Turning to `CCN1/C(=C/C(C)=O)Sc2ccc(OC)cc21`, the residual activity in [6] worked out at 69%; in assay [7], 74%.

Consider `Fc1ccc(-c2nc3n(c2-c2ccncc2)CCS3)cc1`, for which the residual activity turned out to be 99% in assay [17]; 98% in assay [19]; 95% in [15]; 85% in assay [12]; 99% in assay [18]; 99% in [6]. For the same compound, the residual activity in assay [7] is 89%; in assay [8], 130%; in [9], 100%.

For the compound `CSc1nc(-c2ccc(F)cc2)c(-c2ccnc(NC(C)c3ccccc3)c2)[nH]1` (configuration not stated), the residual activity turned out to be 89% in [19]; 100% in assay [15]; 84% in [12]; 86% in assay [4]; 101% in assay [18]; 74% in [16]. Also, the residual activity in assay [6] came to 99%; in assay [7], 78%; in assay [14], 79%; in assay [8], 125%; in assay [9], 82%; in assay [11], 95%.

Regarding `O=C1NC(=O)C(c2cn(CCCn3ccnc3)c3ccccc23)=C1Nc1ccccc1`, the residual activity in assay [19] was found to be 41%; in assay [1], 39%; in assay [2] it was 6%; in assay [15] it was 22%; in assay [12], 4%; in [3], 100%. In addition, the residual activity in assay [4] worked out at 67%; in assay [20], 41%; in assay [5], 13%; in assay [18], 64%; in [16] it was 13%; in assay [6] it was 20%. Further, the values for the residual activity in assay [7], in assay [8] and in assay [9] were 8%, 114% and 79%, respectively.

Take `CCCCc1c(-c2ccc(O)cc2)[nH]c2nccnc12`: the residual activity in assay [15] was 90%; in [12], 85%; in assay [20], 61%; in assay [5], 42%; in [18], 86%; in assay [16], 45%. For the same compound, the residual activity came to 68% in [6]; 38% in [7]; 73% in assay [13]; 71% in assay [14]; 86% in assay [10]; 76% in assay [11].

For `Nc1nc(Nc2ccc(S(N)(=O)=O)cc2)nn1C(=O)c1c(F)cccc1F`, the residual activity in assay [3] worked out at 75%; in assay [4] it was 33%; in assay [20], 25%; in assay [5], 2%; in assay [18], 34%; in [16], 4%. Also, the residual activity in assay [6] is 61%; in [7], 6%; in [14] it was 1%; in assay [8] it was 45%; in [9], 10%; in assay [10], 95%. Further, the residual activity in assay [11] was 66%.

In the case of `CCOc1nc(NC(=O)Cc2cc(OC)ccc2OC)cc(N)c1C#N`, the residual activity in assay [20] was 80%.
